Screens: PubChem, National Center for Advancing Translational Sciences (NCATS)
AMA1-RON2 inh: disrupts binding of P. falciparum AMA1 to RON2. AlphaScreen AMA1-biotinylated RON2 peptide binding. Potency, µM (series often up to 58.2 µM), usual class: inhibitors. hit rate 0.2% among 360,000; further: nearly all actives have a fitted effect of over 45% in size
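AMA1 (3D7) with his tag at 25 nM final met compounds first, then biotinylated RON2 peptide at 25 nM; detection used donor plus acceptor beads, 10 µg/mL apiece, read by AlphaScreen after 30 min at room temperature.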
SARS PLP yeast: blocks SARS-CoV papain-like protease in a yeast assay; S. cerevisiae expressing SARS-CoV PLpro, growth rescue; Potency, µM (highest dose often 32.9 µM), most hits filed as activators; hit rate 0.19% among 330,000; calls by dose curve; further: nearly all actives have a fitted effect of over 55% in size
NS1 function inh: blocks influenza NS1 protein function. Potency, µM (titrated, usually from 46.1 µM). hit rate 0.4% among 270,000. AID 2326; calls by dose curve; further: actives are rising curves; nearly all actives have a fitted effect of over 50% in size
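Growth recovery, yeast-based: influenza A NS1 expressed in S. cerevisiae causes slow growth, and suppressors are detected by OD600. The parent strain without NS1 is used as positive control.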
Pf growth 96h: P. falciparum growth inhibition at 96 hours; AID 504834; P. falciparum luciferase reporter growth, 96 h; Potency, µM (top dose mostly 28.7 µM), usual class: inhibitors; hit rate 6.9% among 320,000
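Luminescence readout: decreased luciferase signal marks inhibited growth of reporter-expressing P. falciparum in infected red cells (2% hematocrit, 0.05% parasitemia final), exposed to compound two generations (96 h, 37 C, 5% CO2).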
Pf growth 48h: P. falciparum growth inhibition at 48 hours (one generation). P. falciparum luciferase growth in erythrocytes, 48 h. hit rate 5.9% among 310,000. Potency, µM (series often up to 28.7 µM), most hits filed as inhibitors
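Luciferase-expressing P. falciparum in infected erythrocytes (2% hematocrit, 0.1% parasitemia final) in RPMI 1640/0.5% Albumax were exposed to compound for 48 hours at 37 C, 5% CO2; growth read as luminescence.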
HCV inhibitor: HCV inhibition; hit rate 3.4% among 340,000; Potency, µM (highest dose often 41.8 µM), hits mostly inhibitors; Huh7.5.1 HCVcc-Cre infection, luciferase reporter, 44 h
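Infectious HCVcc-Cre (~0.5 moi) was added to cells just after compound, with cells seeded 4 h earlier at 1,000 per well. Luciferase activity after 44 h culture reported infection; substrate was incubated 15 min at room temperature before reading.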
A number is an active result. Hits are enriched below; roughly 12% of the tested compounds scored in any of these assays. Unless noted, the call rests on the fitted dose curve; in most records, active means well fitted curve in the direction sought with a large enough effect; inconclusive means small, poorly fitted or top-dose-only effect, or another doubt; inactive means no such curve, though single readings can be large; an effect the other way counts as inactive or inconclusive.

`CC(=O)Nc1sc(N/N=C/c2ccc(N(C)C)cc2)nc1-c1ccc(C)cc1` gave AMA1-RON2 inh inactive, SARS PLP yeast inactive, NS1 function inh inactive, Pf growth 96h 4.65µM, Pf growth 48h 2.08µM and HCV inhibitor inactive.
Screening O=C(CCC(=O)N(CC(=O)NC1CCCC1)Cc1cccs1)Nc1nccs1 returned AMA1-RON2 inh inactive, SARS PLP yeast inactive, NS1 function inh inactive, Pf growth 96h inactive, Pf growth 48h inactive and HCV inhibitor inactive.
`CCOC(=O)c1c(NC(=O)CCC(=O)O)sc2c1CC(C)(C)OC2` gave AMA1-RON2 inh inactive, SARS PLP yeast inactive, NS1 function inh inactive, Pf growth 96h inactive, Pf growth 48h inactive and HCV inhibitor inactive.
`C=C(C)C(=O)Nc1cccc(C2=NOC3(C2)C[C@H](C(N)=O)N(C(=O)COc2ccc(Cl)cc2)C3)c1` (stereo partly drawn) gave AMA1-RON2 inh inactive, SARS PLP yeast inactive, NS1 function inh inactive, Pf growth 96h inconclusive, Pf growth 48h inconclusive and HCV inhibitor inactive.
For COc1ccc(OCCCc2c(C)n[nH]c2C)cc1 the results were AMA1-RON2 inh inactive, SARS PLP yeast inactive, NS1 function inh inactive, Pf growth 96h 9.3µM and HCV inhibitor inactive.
COc1ccc(C(=O)OCC(=O)NC(=O)NC2CCCC2)c(OC)c1 was read as AMA1-RON2 inh inactive, SARS PLP yeast inactive, Pf growth 96h inactive, Pf growth 48h 12µM and HCV inhibitor inactive.
Screening O=c1c2ccccc2nc(-c2ccccc2)n1-c1ccccc1O returned AMA1-RON2 inh inactive, SARS PLP yeast inactive, NS1 function inh inactive, Pf growth 96h inconclusive, Pf growth 48h inconclusive and HCV inhibitor inactive.
Screening Cc1ccc2c(c1)C1CN(C)CCC1N2S(=O)(=O)c1ccccc1 (stereo not drawn) returned AMA1-RON2 inh inactive, SARS PLP yeast inactive, NS1 function inh inactive, Pf growth 96h inconclusive, Pf growth 48h inconclusive and HCV inhibitor inactive.
CCOC(=O)C1CCCN(C(=O)c2[nH]c3ccc(OC)cc3c2C)C1 (stereo not drawn) was read as AMA1-RON2 inh inactive, SARS PLP yeast inactive, NS1 function inh inactive, Pf growth 96h inactive and HCV inhibitor inactive.
For CN(C)c1ccc(C(CNS(=O)(=O)c2ccc(F)cc2)c2c[nH]c3ccccc23)cc1 (stereo not drawn) the results were AMA1-RON2 inh inconclusive, SARS PLP yeast inactive, NS1 function inh inactive, Pf growth 96h inactive, Pf growth 48h inactive and HCV inhibitor inconclusive.
Screening CCOC(=O)[C@]12Cc3cc(N(C)C)ccc3[C@H]1N(Cc1ccccc1)C(=O)c1ccccc12 returned AMA1-RON2 inh inconclusive and HCV inhibitor 11.2µM.
COc1cccc(-c2csc(N3CCN(C(=S)Nc4ccccc4Cl)CC3)n2)c1 was read as AMA1-RON2 inh inactive, SARS PLP yeast inactive, NS1 function inh inactive, Pf growth 96h inconclusive, Pf growth 48h 13µM and HCV inhibitor inconclusive.
`Cc1nc2ccc(NC(=O)c3cccs3)cc2c(=O)n1Cc1ccc(Cl)cc1` gave AMA1-RON2 inh inactive, SARS PLP yeast inactive, NS1 function inh inactive, Pf growth 96h 3.3µM, Pf growth 48h inconclusive and HCV inhibitor inconclusive.
COc1cc(/C=N\Nc2nc(-c3ccc(C)cc3)c(NC(C)=O)s2)ccc1O was read as AMA1-RON2 inh inactive, SARS PLP yeast inactive, NS1 function inh inactive, Pf growth 96h 5.86µM, Pf growth 48h 10.4µM and HCV inhibitor inactive.
CCOC(=O)c1c(-c2ccc(F)cc2)csc1NC(=O)CN1C(=O)NC2(CCCCC2C)C1=O (stereo not drawn) was read as AMA1-RON2 inh inactive, SARS PLP yeast inactive, NS1 function inh inactive, Pf growth 96h 9.28µM, Pf growth 48h 10.4µM and HCV inhibitor inconclusive.
Screening COC(=O)/C=C1/S/C(=N/NC(=O)c2ccc(OC)cc2)NC1=O returned AMA1-RON2 inh inactive, SARS PLP yeast inactive, NS1 function inh inactive, Pf growth 96h inconclusive, Pf growth 48h inactive and HCV inhibitor inactive.
`CCCOc1ccc2[nH]cc(C(=O)O)c(=O)c2c1` gave AMA1-RON2 inh inactive, SARS PLP yeast inactive, NS1 function inh inactive, Pf growth 96h 15µM, Pf growth 48h inactive and HCV inhibitor inactive.
